Data from PubChem BioAssay (NCATS).
Results filed as inconclusive are left out. Activity calls are given as the source filed them. Unless noted, calls follow the shape of the dose curve; as a rule, active = well fitted curve in the direction sought with a large enough effect; inconclusive = small, poorly fitted or top-dose-only effect, or another doubt; inactive = no such curve, though single readings can be large; an effect the other way counts as inactive or inconclusive.

Experiments:
[1] = qHTS assay for measurement of the activity of small molecule inhibitors on Zika virus induced Caspase-3 activity in human astrocytoma cells (AID 1224859); details: SNB-19 ZIKV-induced caspase-3/7, luminescence, 6 h; series mostly up to 45.7 µM;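 also: plate controls were ZIKV-infected untreated cells for no effect and uninfected cells for full effect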
Summary of the method: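 Percent inhibition of virus-induced caspase-3/7 signal is calculated against uninfected and ZIKV-infected control cells. Cells are SNB-19, infected at 2 FFU/cell for 6 h after 1 h compound exposure.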

[2] = qHTS assay to identify small molecule inhibitors of chordoma cells - UCH-1 (AID 1259355); details: UCH-1 chordoma viability, CellTiter-Glo, 48 h, combination; series mostly up to 46.1 µM; also: % is scaled to controls: 0 for no effect and ±100 for the full control effect; nearly all actives have a fitted effect of over 55% in size
Summary of the method: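 Seed 800 cells per well; incubate overnight at 37 C, 5% CO2. Add test compounds (15 concentrations), then the auranofin–topoisomerase-agent combination. Incubate 48hr, add CellTiter-Glo, wait 30min, read luminescence.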

[3] = qHTS assay to identify small molecule inhibitors of chordoma cells - UCH-2 (AID 1259356); details: UCH-2 chordoma viability, CellTiter-Glo ATP luminescence, 48 h; series mostly up to 46.1 µM; also: % is scaled to controls: 0 for no effect and ±100 for the full control effect
[4] = P-glycoprotein substrates identified in KB-8-5-11 adenocarcinoma cell line, qHTS therapeutic library screen (AID 1346987); details: KB-8-5-11 (P-gp overexpressing) viability, CellTiter-Glo, 72 h; series mostly up to 44.5 µM; also: nearly all actives have a fitted effect of over 65% in size
Summary of the method: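 KB-8-5-11: colchicine-selected sub-line of KB-3-1 over-expressing P-gp; assay medium lacked colchicine. 72 h drug exposure at 37 degree C, CellTiter-Glo.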

[5] = NS1 protein of Zika virus - qHTS assay to identify small molecule inhibitors in human HEK 293 cells (AID 1347053); details: HEK293 ZIKV MR766 infection, NS1 TR-FRET, 24 h; series mostly up to 46.1 µM;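 also: plate controls were infected untreated cells for no effect and uninfected cells for full effect; nearly all actives have a fitted effect of over 55% in size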
Summary of the method: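 HEK 293 cells, seeded 20 h at 37 C, were pretreated with compound 1 h, then infected with ZIKV MR766 (MOI = 0.5) for 24 h. NS1 was read by TR-FRET with two anti-NS1 antibodies, normalized to uninfected and infected wells.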

[6] = qHTS for Inhibitors of the Functional Ribonucleoprotein Complex (vRNP) of Lassa (LASV) Arenavirus: LASV Primary Screen - GLuc reporter signal (AID 1347082; calls by dose curve; tested in HEK293 reporter line; also: % is scaled to controls: 0 for no effect and ±100 for the full control effect; nearly all actives have a fitted effect of over 60% in size); details: LASV minigenome vRNP, Gaussia luciferase reporter; series mostly up to 57.5 µM
[7] = qHTS Screen of the MIPE 4.0 Collection Against Ewings Sarcoma (RDES) (AID 1259252); details: RD-ES Ewing sarcoma viability, CellTiter-Glo, 48 h; series mostly up to 45.8 µM;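 also: 100% = DMSO-treated cells and 0% = medium-only wells without cells; nearly all actives have a fitted effect of over 35% in size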
Summary of the method: (§1)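 Cells plated in serum-containing RPMI (5% FBS) and treated with compound dilutions for 48 h. Readout luminescent viability; normalization relied on vehicle (no inhibition) and media-only columns (full inhibition).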

[8] = qHTS Screen of the MIPE 4.0 Collection Against Ewings Sarcoma (TC71) (AID 1259253); details: TC71 Ewing sarcoma viability, CellTiter-Glo, 48 h; series mostly up to 45.8 µM;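 also: 100% = DMSO-treated cells and 0% = medium-only wells without cells; nearly all actives have a fitted effect of over 40% in size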
Summary of the method: as §1

[9] = qHTS Screen of the MIPE 4.0 Collection Against Ewings Sarcoma (EW8) (AID 1259255); details: EW8 Ewing sarcoma viability, CellTiter-Glo, 48 h; series mostly up to 45.8 µM;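 also: 100% = DMSO-treated cells and 0% = medium-only wells without cells; nearly all actives have a fitted effect of over 35% in size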
Summary of the method: as §1

[10] = qHTS Screen of the MIPE 4.0 Collection Against Ewings Sarcoma (TC32) (AID 1259256); details: TC32 Ewing sarcoma viability, CellTiter-Glo, 48 h; series mostly up to 45.8 µM; also: nearly all actives have a fitted effect of over 45% in size; also: potency is read from the fitted curve at half-maximal effect
Summary of the method: as §1

[11] = P-glycoprotein substrates identified in KB-3-1 adenocarcinoma cell line, qHTS therapeutic library screen (AID 1346986); details: KB-3-1 parental cells viability, CellTiter-Glo, 72 h; at 44.5 µM (top of the series) unless noted; also: nearly all actives have a fitted effect of over 60% in size
Summary of the method: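 Counter-screen: cherry-picked hits retested in the KB pair and in HEK-293 pcDNA/MDR-19 cells ± tariquidar. Primary screen used 72 h CellTiter-Glo viability in KB-3-1 and KB-8-5-11.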

[12] = Natriuretic polypeptide receptor (hNpr1) antagonism - Pilot counterscreen GloSensor control cell line (AID 1347045; calls by dose curve; also: % is scaled to controls: 0 for no effect and ±100 for the full control effect); details: HEK293 cGMP GloSensor cells, SNP-stimulated luminescence, 20 min; series mostly up to 38.3 µM
Summary of the method: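 HEK293 cells carrying the GloSensor cGMP sensor (GIP/pGS-40F) were loaded with 2% GloSensor reagent for 2 h, exposed to compounds for 30 min, and then stimulated with 50 uM sodium nitroprusside for 20 min at room temperature.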

[13] = target: Atrial natriuretic peptide receptor 2 (Homo sapiens) (UniProt P20594); assay: Natriuretic polypeptide receptor (hNpr2) antagonism - Pilot subtype selectivity assay (AID 1347050; calls by dose curve; also: % is scaled to controls: 0 for no effect and ±100 for the full control effect); details: NPR2-expressing cells, cGMP antagonist-mode read-out; series mostly up to 38.3 µM
Atrial natriuretic peptide receptor 2 (Homo sapiens), sequence (P20594 whole entry, looked up): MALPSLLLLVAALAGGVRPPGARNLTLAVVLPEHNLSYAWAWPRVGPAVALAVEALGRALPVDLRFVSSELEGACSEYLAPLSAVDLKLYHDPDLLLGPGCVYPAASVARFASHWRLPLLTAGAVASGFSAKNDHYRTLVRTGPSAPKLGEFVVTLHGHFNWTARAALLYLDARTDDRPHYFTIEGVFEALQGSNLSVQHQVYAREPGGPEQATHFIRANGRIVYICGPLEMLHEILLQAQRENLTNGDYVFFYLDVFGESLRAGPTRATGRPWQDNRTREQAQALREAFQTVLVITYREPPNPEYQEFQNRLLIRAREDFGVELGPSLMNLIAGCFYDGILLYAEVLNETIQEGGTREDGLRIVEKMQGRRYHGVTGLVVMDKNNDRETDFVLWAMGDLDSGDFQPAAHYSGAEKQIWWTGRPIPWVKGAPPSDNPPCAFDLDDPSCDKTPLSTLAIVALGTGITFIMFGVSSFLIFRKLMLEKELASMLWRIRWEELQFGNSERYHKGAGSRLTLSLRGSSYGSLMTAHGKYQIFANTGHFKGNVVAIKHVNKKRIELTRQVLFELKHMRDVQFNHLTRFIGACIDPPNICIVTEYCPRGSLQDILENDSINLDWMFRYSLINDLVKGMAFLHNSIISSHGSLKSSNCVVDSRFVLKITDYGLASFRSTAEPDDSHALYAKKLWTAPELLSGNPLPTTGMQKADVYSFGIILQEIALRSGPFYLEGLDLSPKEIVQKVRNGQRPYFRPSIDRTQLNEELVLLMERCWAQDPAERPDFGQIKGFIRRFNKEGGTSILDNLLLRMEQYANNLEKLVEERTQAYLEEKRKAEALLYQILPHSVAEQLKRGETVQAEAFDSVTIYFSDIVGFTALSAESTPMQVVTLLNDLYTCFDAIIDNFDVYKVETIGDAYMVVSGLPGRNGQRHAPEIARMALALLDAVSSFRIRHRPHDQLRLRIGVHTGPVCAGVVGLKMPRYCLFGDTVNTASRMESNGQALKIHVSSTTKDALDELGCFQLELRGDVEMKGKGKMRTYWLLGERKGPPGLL
Summary of the method: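 Pilot selectivity screen against hNpr2: HEK293 cGMP-sensor cells are treated with LOPAC1280 compounds, then with hNppC peptide at 1 nM final. The cGMP-driven luminescence change over 20 min at room temperature is the read-out.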

[14] = target: T1, Tyrosine-protein phosphatase non-receptor type substrate 1 (Homo sapiens) + Leukocyte surface antigen CD47 (Homo sapiens) (UniProt P78324+Q08722); assay: CD47-SIRPalpha protein protein interaction - LANCE assay qHTS validation (AID 1347057; active = well fitted curve in the direction sought with a large enough effect in the signal ratio, with a control signal flat, not every such curve was filed as active; the % refers to the signal ratio; also: 0% is about no effect); details: Recombinant CD47-His / biotin-SIRPalpha, TR-FRET ratio; series mostly up to 38.3 µM
T1 sequence (P78324 whole entry, looked up): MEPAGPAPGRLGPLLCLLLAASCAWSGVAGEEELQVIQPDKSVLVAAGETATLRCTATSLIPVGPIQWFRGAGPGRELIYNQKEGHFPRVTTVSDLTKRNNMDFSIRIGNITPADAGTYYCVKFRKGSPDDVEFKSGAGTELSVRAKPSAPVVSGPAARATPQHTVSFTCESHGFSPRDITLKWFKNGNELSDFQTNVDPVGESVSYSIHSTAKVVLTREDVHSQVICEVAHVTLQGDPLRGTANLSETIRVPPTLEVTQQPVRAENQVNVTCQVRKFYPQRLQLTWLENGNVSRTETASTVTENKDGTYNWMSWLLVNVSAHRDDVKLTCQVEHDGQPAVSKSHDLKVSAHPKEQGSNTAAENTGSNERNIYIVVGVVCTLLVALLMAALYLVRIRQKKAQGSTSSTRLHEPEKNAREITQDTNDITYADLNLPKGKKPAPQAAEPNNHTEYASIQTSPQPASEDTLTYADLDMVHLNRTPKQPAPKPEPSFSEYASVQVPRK
T1 sequence (Q08722 whole entry, looked up): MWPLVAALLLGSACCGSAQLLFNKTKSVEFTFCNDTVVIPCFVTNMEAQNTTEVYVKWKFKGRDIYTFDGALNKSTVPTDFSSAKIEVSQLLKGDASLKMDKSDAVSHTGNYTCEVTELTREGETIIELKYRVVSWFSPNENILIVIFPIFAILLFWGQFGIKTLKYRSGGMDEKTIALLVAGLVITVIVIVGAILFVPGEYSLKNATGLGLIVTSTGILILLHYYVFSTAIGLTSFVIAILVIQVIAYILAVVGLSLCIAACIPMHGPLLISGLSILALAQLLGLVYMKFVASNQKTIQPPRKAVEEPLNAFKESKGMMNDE
Summary of the method: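 First, His-tagged CD47 and Eu-labelled anti-His antibody met the compound for 30 min; next, site-specifically biotinylated SIRPalpha was added for 30 min; finally streptavidin-APC was added before reading the TR-FRET ratio.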

[15] = target: T1, Tyrosine-protein phosphatase non-receptor type substrate 1 (Homo sapiens) + Leukocyte surface antigen CD47 (Homo sapiens); assay: CD47-SIRPalpha protein protein interaction - HTRF assay qHTS validation (AID 1347058; active = well fitted curve in the direction sought with a large enough effect in the signal ratio, not every such curve was filed as active; the % refers to the signal ratio;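 also: recombinant soluble extracellular CD47 with His tag and biotinylated SIRPalpha domains; 0% is about no effect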); details: TR-FRET HTRF CD47-His / biotin-SIRPalpha binding, ratio 665/615; series mostly up to 38.3 µM
Summary of the method: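 TR-FRET read (Ch1/Ch2 ratio) of soluble extracellular CD47 and Avi-biotinylated SIRPalpha domains in PBS pH 7.4 with 0.05% IGEPAL; 7-point compound titration. Sequential 30 min room-temperature steps; non-biotinylated SIRPalpha as control inhibitor.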

[16] = target: T1, Tyrosine-protein phosphatase non-receptor type substrate 1 (Homo sapiens) + Leukocyte surface antigen CD47 (Homo sapiens); assay: CD47-SIRPalpha protein protein interaction - Alpha assay qHTS validation (AID 1347059); details: AlphaScreen CD47-His/biotin-SIRPalpha binding, LOPAC; series mostly up to 38.3 µM;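 also: bead proximity luminescence from CD47 binding SIRPalpha after compound preincubation with SIRPalpha; % is scaled to controls: 0 for no effect and ±100 for the full control effect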
Summary of the method: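 Binding is measured by AlphaScreen proximity: Ni-NTA acceptor beads capture His-CD47, streptavidin donor beads capture biotin-SIRPalpha. Each of three additions (SIRPalpha with compound, CD47, beads) incubates 30 min at room temperature protected from light.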

[17] = target: Parathyroid hormone/parathyroid hormone-related peptide receptor (Homo sapiens) (UniProt Q03431); assay: qHTS for PTHR1 Agonists: Optimization Screen against the NCGC LOPAC library (AID 1347079); details: HEK293 GP2 PTHR1 GloSensor cAMP luminescence, 1 h; series mostly up to 57.1 µM;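 also: GloSensor cAMP luminescence in HEK-293 GP2 cells expressing human PTHR1 with IBMX; 0% is about no effect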
Parathyroid hormone/parathyroid hormone-related peptide receptor (Homo sapiens), sequence (Q03431 whole entry, looked up): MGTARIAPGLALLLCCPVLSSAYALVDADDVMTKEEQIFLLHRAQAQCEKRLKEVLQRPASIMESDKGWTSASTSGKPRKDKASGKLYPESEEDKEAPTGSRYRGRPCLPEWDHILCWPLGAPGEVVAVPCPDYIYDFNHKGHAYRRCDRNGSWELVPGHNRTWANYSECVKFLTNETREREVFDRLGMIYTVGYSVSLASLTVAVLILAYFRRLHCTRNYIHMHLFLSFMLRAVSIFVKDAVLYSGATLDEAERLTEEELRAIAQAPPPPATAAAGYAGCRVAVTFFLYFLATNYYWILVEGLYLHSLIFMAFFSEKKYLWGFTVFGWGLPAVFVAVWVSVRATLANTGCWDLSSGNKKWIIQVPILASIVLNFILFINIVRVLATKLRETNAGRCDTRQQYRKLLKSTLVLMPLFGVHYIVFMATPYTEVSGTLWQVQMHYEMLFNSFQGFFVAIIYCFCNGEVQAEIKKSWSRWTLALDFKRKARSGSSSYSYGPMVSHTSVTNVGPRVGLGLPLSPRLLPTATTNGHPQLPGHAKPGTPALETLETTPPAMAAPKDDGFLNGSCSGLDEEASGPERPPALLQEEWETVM
Summary of the method: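 Compounds were tested across a qHTS titration. PTHR1-expressing GP2 cells report cAMP rises via GloSensor luminescence after 1 hr compound exposure at 37C with IBMX present.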

CC(C)=CC1C(C(=O)OCN2C(=O)C3=C(CCCC3)C2=O)C1(C)C (stereo not given)
inactive: outcome [1] | outcome [2] | outcome [3] | Potency [4] | outcome [5] | Potency [6]

C[C@]12CC[C@@H]3c4ccc(OC(=O)N(CCCl)CCCl)cc4CC[C@H]3[C@@H]1CC[C@@H]2OP(=O)(O)O
inactive: outcome [1] | Potency [7] | Potency [8] | outcome [9] | Potency [10] | outcome [11] | Potency [4] | outcome [5] | Potency [6]

Oc1ccc(Cl)cc1
inactive: outcome [1] | outcome [2] | outcome [3] | Potency [4] | outcome [5] | Potency [6]

O=c1[nH]oc2c1CCNC2
inactive: outcome [1] | outcome [2] | outcome [3] | Potency [4] | outcome [12] | outcome [13] | outcome [5] | outcome [14] | outcome [15] | outcome [16] | outcome [17] | Potency [6]

CCC1(c2ccccc2)C(=O)N(COC)C(=O)N(COC)C1=O
inactive: outcome [1] | outcome [2] | outcome [3] | Potency [4] | outcome [5] | Potency [6]

C[C@@H](N)[C@@H](O)c1ccccc1
inactive: outcome [1] | outcome [2] | outcome [3] | Potency [4] | outcome [5] | Potency [6]

CC(=O)OCC1=C(C(=O)O)N2C(=O)[C@@H](N)[C@H]2SC1
inactive: outcome [1] | outcome [2] | outcome [3] | outcome [11] | Potency [4] | outcome [5] | Potency [6]

CCC(C)(C)c1ccc(O)cc1
inactive: outcome [1] | outcome [2] | outcome [3] | Potency [4] | outcome [5] | Potency [6]

NNc1ccccc1
inactive: outcome [1] | outcome [2] | outcome [3] | Potency [4] | outcome [5] | Potency [6]

CC(C)c1cccc(C(C)C)c1O
inactive: outcome [1] | Potency [7] | Potency [8] | outcome [9] | Potency [10] | outcome [2] | outcome [3] | Potency [4] | outcome [12] | outcome [13] | outcome [5] | outcome [14] | outcome [15] | outcome [16] | outcome [17] | Potency [6]

Nc1ccccc1C(=O)O
inactive: outcome [1] | outcome [2] | outcome [3] | Potency [4] | outcome [5] | Potency [6]

CC(C)(C)NCC(O)c1ccccc1Cl (stereo not given)
inactive: outcome [1] | activity, negative = inhibition [2] 11.9% [at 9.21 µM] | outcome [3] | Potency [4] | outcome [12] | outcome [13] | outcome [5] | outcome [14] | outcome [15] | outcome [16] | outcome [17] | Potency [6]

Nc1ccc([As](=O)(O)O)cc1
inactive: outcome [1] | outcome [2] | outcome [3] | Potency [4] | outcome [5] | Potency [6]

O=C1c2ccccc2C(=O)c2ccccc21
inactive: outcome [1] | outcome [2] | outcome [3] | Potency [4] | outcome [5] | Potency [6]

CC(C)c1c(CN(C)C(C)Cc2ccccc2)n(C)n(-c2ccccc2)c1=O (stereo not given)
inactive: outcome [1] | outcome [2] | outcome [3] | outcome [5] | Potency [6]

O=C1OC(c2ccc(O)c(S(=O)(=O)O)c2)(c2ccc(O)c(S(=O)(=O)O)c2)c2c(Br)c(Br)c(Br)c(Br)c21
inactive: outcome [1] | outcome [2] | outcome [3] | Potency [4] | outcome [5] | Potency [6]

CC(NC(C)(C)C)C(=O)c1cccc(Cl)c1 (stereo not given)
inactive: outcome [1] | Potency [7] | Potency [8] | outcome [9] | Potency [10] | outcome [2] | outcome [3] | Potency [4] | outcome [12] | outcome [13] | outcome [5] | outcome [14] | outcome [15] | outcome [16] | outcome [17] | Potency [6]

COP(=S)(OC)SCN1C(=O)c2ccccc2C1=O
inactive: outcome [1] | outcome [2] | outcome [3] | Potency [4] | outcome [5] | Potency [6]

C[C@]12CC[C@H]3[C@@H](CC[C@@]45O[C@H]4C(O)=C(C#N)C[C@]35C)[C@H]1CC[C@H]2O
inactive: outcome [1] | outcome [5] | Potency [6]
active: Potency [10] 20.9 µM

NC(=O)c1cc([N+](=O)[O-])cc([N+](=O)[O-])c1
inactive: outcome [1] | outcome [2] | outcome [3] | Potency [4] | outcome [5] | Potency [6]

NC(=O)CS(=O)C(c1ccccc1)c1ccccc1 (stereo not given)
inactive: outcome [1] | outcome [2] | outcome [3] | Potency [4] | outcome [5] | Potency [6]

CN1C(=O)CCS(=O)(=O)C1c1ccc(Cl)cc1 (stereo not given)
inactive: outcome [1] | outcome [9] | outcome [2] | outcome [3] | Potency [4] | outcome [12] | outcome [13] | outcome [5] | outcome [14] | outcome [15] | outcome [16] | outcome [17] | Potency [6]

CN1C(=O)COc2c(C(=O)NC3CN4CCC3CC4)cc(Cl)cc21 (stereo not given)
inactive: outcome [1] | Potency [7] | Potency [8] | outcome [9] | Potency [10] | outcome [2] | outcome [3] | Potency [4] | outcome [5] | Potency [6]

O=C1c2ccccc2C(=O)C1C(=O)C(c1ccccc1)c1ccccc1
inactive: outcome [1] | outcome [2] | outcome [3] | outcome [5] | Potency [6]

CC(C)NC(C)C
inactive: outcome [1] | outcome [2] | outcome [3] | Potency [4] | outcome [5] | Potency [6]

C=CCN1C[C@H](C)N([C@H](c2ccc(C(=O)N(CC)CC)cc2)c2cccc(OC)c2)C[C@H]1C
inactive: outcome [1] | outcome [2] | outcome [3] | outcome [11] inactive [at 9.29 µM] | activity change, negative = cytotoxicity [4] -6.15% [at 9.29 µM] | outcome [5] | Potency [6]
